Screens: PubChem, several laboratories
An excerpt weighted towards active compounds, which were near 6.9% of everything screened.
Beta cell apopt = beta cell apoptosis inhibition. INS-1E cytokine-induced death, ATP luminescence, 48 h; percent of positive-control rescue, neutral wells zero. protection from apoptosis, % (test concentration not listed). actives 0.8% (n = 300,000). AID 435005;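 active = Every replicate reaches about 75%, or at least half do and their mean reaches it too, limit read from the data; inconclusive = At least half of replicates reach the limit but their mean does not; inactive = Under half of replicates reach the limit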;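 note: 0% = cytokine-treated negative control wells and 100% = positive control rescue; higher means more ATP so stronger rescue from cytokine killing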
CSC inhib = blocks cancer stem cells; inhibition, % at 7.5 µM; AID 2717; actives 1.1% (n = 300,000); cancer stem cell-like cells viability, luminescence; in the data active = inhibition above about 75%; inconclusive = no clear call, values can overlap the other calls; tested in HMLE shEcad cells
NR3A LBD binder = modulators (binders) of human NR3A ligand-binding domain. Tm shift relative to glycine control, % at 25 µM. actives 2.5% (n = 340,000). NR3A LBD differential scanning fluorimetry, Tm shift; 0% = protein alone, 100% = glycine-bound protein;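 active = melting temperature shift of at least 10% of the positive control shift, at one fixed dose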
MPTP inh = permeability transition pore inhibition; isolated mouse mitochondria, Ca2+ swelling absorbance, 30 min; actives 1.4% (n = 360,000); AID 602449; inhibition, % at 10 µM;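 active = inhibition of 50% or more, scaled per plate between neutral and stimulator controls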;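 note: 0% = DMSO wells given calcium and 100% = 1 mM EGTA wells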
SKKanGAS inh = blocks kanamycin growth of S. pyogenes SKKanGAS strain; BacTiter-Glo, 6 h; inhibition, % at 7.5 µM; actives 1.3% (n = 300,000); AID 1662;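 active = mean replicate score, as percent of positive control median, at least 50; inconclusive = mean below 50 but one replicate at or above 50; inactive = mean and every replicate below 50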;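 note: strain carries kanamycin resistance gene driven by streptokinase promoter and grows in 40 µg/ml kanamycin; loss of luminescence reflects streptokinase promoter inhibition or plain growth inhibition; 0% = median of DMSO wells and 100% = positive control at its reference dose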
Mdm2 MdmX PPI = human Mdm2/MdmX binding inhibition; O15151+Q00987; SaOS-2 split-luciferase Mdm2/MdmX complementation, luminescence; inhibition, % at 8 µM; actives 3% (n = 330,000); AID 485346;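 active = inhibition of at least 50% at 8 µM in the primary screen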
An asterisk follows results filed as active; u = inconclusive; x = not tested or not shown.

SMILES | Beta cell apopt | CSC inhib | NR3A LBD binder | MPTP inh | SKKanGAS inh | Mdm2 MdmX PPI
O=C(CSc1n[nH]c(-c2cccnc2)n1)Nc1ccc([N+](=O)[O-])cc1 | 3 | 1 | 10* | 2 | 0 | 0
Cc1ccc(N(Cc2ccccc2)C(=O)CN2C(=O)NC3(CCCC3)C2=O)cc1 | -6 | -16 | 2 | 0 | -5 | 22
O=C(/C=C/c1ccccc1)CC(=O)c1ccccc1O | 5 | 18 | 13* | 4 | 50* | -39
Cc1cccc(S(=O)(=O)N(CC(=O)Nc2ccccc2C)Cc2ccco2)c1 | 0 | 7 | 11* | 1 | -1 | -25
O=C(NC(=S)Nc1nc(-c2ccccc2)cs1)c1ccco1 | 4 | -3 | 16* | 4 | -4 | -30
CC(=O)Nc1ccc(OCC(O)CN2CCN(c3ccc(C)c(Cl)c3)CC2)cc1 (configuration not stated) | 12 | 120* | 0 | 0 | 0 | 0
CCN(CC)CCSc1nc(O)c(-c2ccccc2)c(=O)n1-c1ccccc1 | -2 | -10 | 1 | 0 | -2 | -24
CC(=O)N1CCN(c2ccc(S(=O)(=O)NCCN(C(C)C)C(C)C)cc2[N+](=O)[O-])CC1 | 0 | -12 | 0 | -1 | 4 | 20
CS(=O)(=O)c1ccc(Cl)c(NC(=O)COC(=O)CNC(=O)c2ccc3ccccc3c2)c1 | x | -18 | 1 | 1 | -20 | 20
Cc1cc(C)n(-c2nc(SCC(=O)O)c3c4c(sc3n2)CCCC4)n1 | 1 | 13 | x | x | 57* | 21
COc1cccc(C(=O)Nc2cccc(C(=O)NCC(C)C)c2)c1 | -2 | -1 | 13* | 1 | -5 | 14
O=C(CCc1ccccc1)N1CCN(Cc2ccc(F)cc2Cl)CC1 | -4 | 47 | -1 | 1 | 2 | 6
Cc1cc(OC(C)C(=O)NCC2CCC(C(=O)O)CC2)c2c(C)c(C)c(=O)oc2c1 (configuration not stated) | -5 | -9 | 0 | 0 | 5 | -8
COC(=O)c1c(NC(=O)/C=C/C(=O)O)sc(C)c1-c1ccc(C(C)C)cc1 | 22 | 9 | -3 | 1 | 32 | 41
COc1cc(/C=N/NC(=O)Cc2csc(N3CCOCC3)n2)cc(OC)c1O | 4 | 0 | 15* | 1 | -2 | -10
O=C(N/N=C/c1cc(Br)cs1)c1c[nH]c2ccccc12 | 12 | 39 | 38* | 10 | 7 | 9
O=C(CNC(=O)C1COc2ccccc2O1)N/N=C\c1ccc(Cl)cc1 (configuration not stated) | -2 | -5 | 2 | 2 | 24 | -3
N/C(=N\OC(=O)c1cccc(Br)c1)c1ccc(Br)cc1 | 0 | -18 | 23* | -1 | 4 | -37
Brc1cccc(OCCN2CCc3ccccc3C2)c1 | 2 | 84* | -1 | 0 | -4 | 7
CC(=O)c1c(C)[nH]c(C(=O)N2CCc3ccccc32)c1C | -6 | x | -2 | 0 | 4 | 37
COc1cc(/C=N/NC(=O)c2ccncc2)ccc1OCC(=O)Nc1ccc(C)c(C)c1 | -6 | -16 | 12* | 1 | -2 | -31
CC(=O)Nc1ccc(Nc2nc(C(F)(F)F)nc3c2nnn3Cc2ccccc2Cl)cc1 | 11 | 13 | 13* | 1 | 20 | 12
Cc1cccc(-n2ncc3c2CCCC3NC(=O)c2cccs2)c1C (configuration not stated) | x | x | x | 10 | x | x
CC(Nc1nc(-c2cccnc2)nc2ccccc12)c1ccc(F)cc1 (configuration not stated) | 8 | -3 | -1 | 2 | 9 | 12
Cc1ccc(C)c(NC(=S)NC(NC(=O)N(C)C)C(Cl)(Cl)Cl)c1 (configuration not stated) | -10 | -10 | 0 | -1 | -14 | 14
SMILES | Beta cell apopt | CSC inhib | NR3A LBD binder | MPTP inh | SKKanGAS inh | Mdm2 MdmX PPI
Cc1cc(C)c(NC(=O)CN2CCN(c3ccccn3)CC2)c(C)c1 | -4 | -6 | 1 | 0 | -2 | -13
O=C(NNc1c2ccccc2nc2ccccc12)c1ccc(O)cc1O | 17 | 19 | 9 | -1 | 51* | -5
CCN1C(=O)[C@H]2[C@@H](c3ccc(C(F)(F)F)cc3)N[C@]3(CCCN(Cc4ccc(F)cc4)C3=O)[C@H]2C1=O | x | x | x | 0 | x | x
COc1ccc(Br)cc1/C=C/C(=O)Nc1ccc(C)cc1 | 13 | 69 | 20* | 14 | 7 | 1
Nc1cc2c(cc1Cl)-c1ccc([N+](=O)[O-])cc1C2=NO | x | x | 477* | -1 | x | x
O=C(O)C1CC=CCC1C(=O)Nc1cccc(Cl)c1 (configuration not stated) | -1 | 0 | 11* | 0 | -3 | 15
